According to the supplement of paper PMC7335073:
Whole data set: some 4,100 sequences, median “relative CpG methylation activity (normalised to average over all NNNCGNNN flanks)” near 0.87, cut for the highest 2% near 2.4. This excerpt belongs to a sample that is enriched for the highest values.

The sequences below were run against DNMT3A catalytic domain (mouse) (UniProt O88508) (assay: relative CpG methylation activity (normalised to average over all NNNCGNNN flanks) (relative (1 = mean)); higher = more methylation of the central CpG). Details: system: in vitro, murine catalytic domain; CpG state: hemimethylated substrate pool; residues: 608-908.
Procedure: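 Deep enzymology: a pool of dsDNA substrates with a central CpG flanked by 10 random nucleotides on each side was methylated by the murine DNMT3A or DNMT3B catalytic domain (0.8 mM SAM, 37 °C, 60 min). Methylation was then read out by hairpin ligation, bisulfite conversion and NGS. Values are the average methylation of each NNNCGNNN context (±3 flanks; the outer flanks are random and averaged over), normalised to the overall mean, so 1 = average activity.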

Sequence | relative CpG methylation activity
CCTCGGAG | 0.294
TTACGCAA | 2.55
TTTCGCCG | 1.83
TAGCGCTG | 0.34
ATGCGCCG | 2.39
GAGCGCTT | 2.07
GTCCGCCA | 1.87
ATACGCTT | 2.67
GTACGCCC | 2.39
GCACGTCA | 1.86
GTACGTCA | 2.5
CTTCGCTT | 1.78
GAGCGTAG | 0.34
CGCCGCCT | 1.48
TTCCGTCT | 2.58
CTACGTCC | 2.8
AAGCGCAT | 0.582
GCACGGGC | 1.47
GGACGGGT | 0.4
CAGCGCTC | 1.08
TTCCGCGC | 2.03
ACACGCTG | 1.74
ATACGTCT | 2.22
ACACGCTT | 2.37
TTGCGCCA | 1.75
TAACGCTT | 1.53

Sequence | relative CpG methylation activity
ATACGTCA | 2.47
GAACGCCC | 1.6
CTACGTAC | 1.9
TTCCGCCT | 2.6
ACTCGGAT | 0.799
CTTCGGGC | 1.16
CTACGCAT | 1.97
GTACGTAC | 1.62
CCACGCCA | 1.91
GAGCGCTG | 0.969
CGGCGGAT | 0.495
GCACGAGG | 0.755
CGCCGATA | 0.761
TAACGCCT | 1.2
TTACGCGC | 2.44
AAACGTAA | 0.891
GTGCGCCG | 1.79
AACCGCCC | 1.78
CTCCGTCG | 1.92
CTACGCTA | 2.5
CTTCGCTA | 1.66
TTCCGTGG | 0.603
ACACGGTC | 1.41
CTACGATC | 2.4
CGACGCCT | 1.29
CACCGGAA | 0.755

Sequence | relative CpG methylation activity
CTCCGTCC | 2.65
GACCGCTC | 1.78
GGGCGCCA | 1.15
GACCGGCA | 0.909
ATCCGCTT | 2.13
GTCCGCCG | 2.46
GCTCGCCT | 2.09
CCACGACG | 1.18
CTACGTGG | 0.594
CTCCGCTT | 2.3
GTTCGCTC | 2.37
TCTCGCCT | 1.73
ATACGACC | 2.41
GATCGTTT | 0.404
CTACGTCG | 2.46
GCCCGAAA | 1.39
AGACGGTC | 1.15
CTACGTCT | 2.45
GTCCGCTA | 1.9
TCACGCTC | 2.5
TCCCGCCC | 1.99
TCCCGTAT | 0.643
TTCCGATC | 2.29
GACCGCTT | 1.77
CTACGCCT | 2.79
AACCGAGG | 0.346

Sequence | relative CpG methylation activity
CGCCGCCA | 1.25
CATCGACC | 0.793
CACCGCCA | 1.32
CTACGCTC | 2.66
TCCCGAGA | 1.02
TTCCGTCC | 2.26
CTCCGCCG | 2.31
CTCCGCCA | 2.37
GCACGCTC | 1.98
TTGCGGTC | 1.43
TAACGGCG | 0.782
TCACGACA | 1.52
ACACGCCG | 1.92
TATCGAGC | 0.705
GGCCGCCT | 1.37
TATCGCCT | 1.86
TGCCGCCG | 1.03
AAACGCTC | 1.44
ATCCGTCT | 2.05
ATGCGCCC | 2.44
TGCCGCTT | 1.45
TTCCGCTC | 2.73
CCACGCTG | 1.58
TTACGTCA | 2.5
TTGCGCCC | 2.61
ATACGCCG | 2.33

Sequence | relative CpG methylation activity
ACCCGACG | 1.17
CTGCGCCG | 1.93
CTACGGTC | 1.92
TTACGCGT | 1.81
TTTCGCTC | 2.02
CTACGCCG | 2.5
ACACGCCT | 2.44
GATCGCCG | 0.545
GTCCGCGG | 0.584
CTCCGTCA | 1.79
GTACGCCT | 2.41
GCACGGGA | 1.04
CTCCGAAG | 1.01
CCGCGGAA | 0.965
GTCCGCTT | 2.54
CCACGTCC | 1.94
TGACGTGA | 0.475
TTACGTTT | 1.72
CTCCGTCT | 1.84
AGACGATG | 0.457
GTACGAGC | 2.12
GTCCGCCT | 2.6
CAACGCTC | 1.36
ACACGAGC | 1.54
GTACGTCC | 2.41
AAACGTCA | 1.14

Sequence | relative CpG methylation activity
GTACGCTG | 1.88
CCTCGGAT | 0.744
ATCCGGAA | 0.939
TCTCGAGG | 0.357
TCGCGTAG | 0.412
TTACGCTC | 2.74
CTCCGCTC | 2.19
GTTCGCTG | 1.46
ACCCGGTC | 1.19
CGGCGTTT | 0.165
TTACGCCT | 2.38
TTGCGTCC | 2.39
AGACGCTC | 1.49
CTACGCAC | 2.15
TTCCGCCC | 2.77
ACCCGGTG | 0.688
AGACGCCC | 1.43
GCCCGCCC | 2.25
ATCCGCTA | 1.78
GGTCGCTG | 0.804
ATACGCGC | 1.93
ACTCGATG | 0.513
TTACGCGG | 0.654
CTACGCCC | 2.62
CCACGCAC | 1.81
AGACGAGA | 0.731

Sequence | relative CpG methylation activity
ATACGCTC | 2.73
TGACGTCC | 1.32
TAGCGGGT | 0.231
TTACGTCC | 2.56
CTGCGTCC | 2.14
ATACGCCT | 2.76
CTACGAGA | 1.72
CCACGCCT | 2.24
AGGCGCAG | 0.331
TTCCGCTT | 2.48
GTACGCTT | 2.66
ATACGCTG | 2.12
ATCCGTCG | 2.08
TGCCGTCT | 1.28
ATACGCGA | 1.33
CTACGCCA | 2.74
TTACGTAT | 1.48
TAACGCCC | 1.61
GGCCGAGG | 0.41
GCGCGAGA | 0.455
ATCCGCCG | 2.1
CATCGGAG | 0.238
CCTCGCCG | 1.68
GTCCGTTG | 1.25
GCTCGGAA | 0.694
ACTCGTAG | 0.496

Sequence | relative CpG methylation activity
CGCCGCCC | 1.77
TTACGAGC | 2.12
GACCGTCG | 1.29
GTCCGTCT | 2.14
CGACGTCG | 1.28
AGCCGCAG | 0.256
AGCCGTGA | 0.258
AGGCGTTA | 0.256
CCTCGCCT | 2.37
CTGCGCAG | 0.583
CTCCGCCT | 2.45
AGGCGCCT | 1.88
ATACGTCC | 2.56
ATACGCCC | 2.85
CGTCGAGC | 1.06
TTGCGACT | 1.31
TGACGTCA | 0.989
GCCCGGCG | 0.38
CGCCGAGT | 0.664
CTACGTGT | 1.07
TTACGTCG | 2.52
TGGCGGCC | 1
CTTCGCTC | 2.46
ACACGTCA | 2.19
TTACGCAT | 2.29
GATCGCCA | 0.923

Sequence | relative CpG methylation activity
TGCCGCTC | 1.84
CCGCGGGT | 1.11
ATCCGTCC | 2.61
GTGCGCTC | 2.03
TTACGTAG | 1.34
CGACGATT | 0.644
TTACGTTG | 1.34
GCTCGACA | 1.04
GTGCGACC | 1.61
GTCCGCTC | 2.37
ATACGACG | 1.73
CTACGTCA | 2.51
CCTCGCCA | 1.67
TTCCGCGT | 1.64
GGCCGCTT | 1.75
GTCCGCCC | 2.41
TTACGCTT | 2.62
CGACGCTC | 1.38
GTGCGCCC | 2.22
TAACGTAC | 0.748
ATTCGCTC | 1.94
AACCGTCG | 1.34
CCCCGCCT | 2.14
TTGCGCCT | 2.1
GGCCGCCC | 1.79
TTACGCAC | 2.32

Sequence | relative CpG methylation activity
GGACGATA | 0.784
TCACGCTA | 1.56
CCACGCTA | 1.53
CGCCGGTA | 0.746
CCGCGTGG | 0.205
GAGCGCCT | 1.95
GTACGTCG | 1.85
ATCCGCCC | 2.96
ATACGAGT | 1.56
TGCCGCGA | 0.629
CAACGTCC | 1.67
GGCCGGGC | 0.75
CTCCGATC | 2.41
CCACGTCA | 1.71
CCCCGCGC | 1.17
TTCCGCTA | 2.3
TGTCGAAC | 0.773
CTGCGCCT | 1.81
ACCCGCCT | 2.44
ATCCGCTC | 2.37
TTCCGCAT | 1.78
TATCGTTG | 0.26
AGCCGCCA | 1.02
TGCCGAGC | 1.38
TTACGCTA | 1.94
CTACGCAG | 1.43

Sequence | relative CpG methylation activity
ACACGCCA | 2.02
CATCGGGG | 0.133
ATACGTGA | 1.2
ATTCGCAA | 1.09
CAACGCTA | 0.826
GTGCGTGC | 1.11
TTACGTTA | 2.55
GCACGCCT | 2.25
ATACGCGT | 1.9
GCCCGGAT | 0.551
CTGCGCCC | 2.19
TTACGCCG | 2.29
CTACGCTT | 2.38
TGACGCTT | 1.05
GGCCGCCG | 1.34
ACGCGCCG | 1.59
CTACGTGA | 1.2
GGACGCCC | 1.88
GTCCGATC | 2.18
ACACGCCC | 2.4
GTACGCCA | 2.14
GTGCGCCA | 2.05
TCACGTCC | 1.98
CTACGAGC | 2.44
GCGCGGGG | 0.217
GCACGACG | 0.957

Sequence | relative CpG methylation activity
GTACGCAA | 1.89
TTACGGCC | 2.24
AGCCGGGA | 0.357
TACCGACC | 0.79
TTACGCTG | 1.74
TATCGATG | 0.224
ACGCGCGG | 0.42
ATACGTAA | 2.01
ACGCGAGT | 0.94
TTCCGCCG | 2.55
CCACGTCT | 1.61
GTTCGCAT | 1.26
CATCGGGA | 0.259
ATACGAGC | 2.39
CTACGCTG | 1.75
GAACGTCG | 1.25
CGGCGTAA | 0.615
CGCCGGCC | 0.909
CTCCGCGT | 1.98
GCCCGGGT | 0.974
TGTCGGAA | 0.614
TGACGACG | 0.449
TCTCGCTG | 1.57
GTGCGCCT | 2.43
AAACGGTC | 0.701
GTACGCGC | 2.11

Sequence | relative CpG methylation activity
GGCCGCAA | 0.657
CCTCGCCC | 2.6
GTACGCTC | 2.72
TCTCGACG | 0.648
AACCGCCT | 1.76
ACACGCTC | 2.4
GGTCGAAA | 0.512
TTACGCGA | 1.73
GGTCGTCT | 0.726
AGACGTAT | 0.427
CGACGCCA | 1.29
TTGCGATA | 1.13
GTGCGCTA | 1.91
TTCCGACG | 1.77
TACCGGGC | 0.455
TCTCGGTG | 0.645
GAACGAGC | 1.12
GTCCGTCG | 2.53
ATGCGGTG | 0.407
GTACGCAC | 1.87
CTTCGCAA | 1.52
GGACGGAC | 0.861
ATACGTCG | 2.26
CGTCGTAG | 0.312
GAACGTCC | 1.06
TATCGACT | 0.753

Sequence | relative CpG methylation activity
ATACGCAT | 1.79
GTCCGAAC | 1.91
GCCCGTTT | 0.909
TGACGTAC | 0.438
CCACGCTC | 2.5
TGACGTCG | 1.02
ATGCGGCC | 1.64
ACACGCAC | 1.72
CCCCGATA | 1.02
GTCCGCTG | 1.42
GCTCGGCC | 1.3
TCCCGAGT | 0.977
GTCCGTCC | 2.02
GGCCGTGC | 0.353
